Vif-APOBEC3F blk: inhibitors of Vif-A3F interaction. HeLa A3F-eYFP + Vif (tagged APOBEC3F with the HIV-1 protein that degrades it), YFP fluorescence increase. Potency, µM (top dose mostly 46.1 µM), for inactives: at the highest dose activity, negative = active. 390,000 compounds, 0.2% hits; further: potency means the concentration at half of the fitted maximal effect; % of control where 0% means no effect; nearly all actives have a fitted effect of over 65% in size
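Fluorescence increase (Ex 488/Em 500-530) after overnight compound treatment at 37 deg C flags inhibition of Vif-driven A3F-eYFP loss in stable HeLa A3F-eYFP/Vif cells seeded overnight beforehand.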
BCR signal inh: chronic active BCR signaling inhibition | 340,000 compounds, 0.05% hits | Potency, µM (series often up to 46.1 µM), inactives show top-dose activity change, negative = inhibition, most hits filed as inhibitors | ABC-DLBCL IkBa-CBG/CBR reporter, luminescence ratio, 4 h; active means well fitted inhibition curve with a large enough effect in the signal ratio, with a control signal flat, not every such curve was filed as active; inconclusive means small, poorly fitted or top-dose-only effect, or effect the other way, or a change in a side signal; the % refers to the signal ratio;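 further: potency means the concentration at half of the fitted maximal effect; plate controls were basal doxycycline-induced cells for no effect and cells given 10 µM MG132 for full effect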
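Cell line TMD8 (human ABC DLBCL), stably expressing tet-inducible CBG68-IkBa fusion and CBR; IMDM/0.5% FBS; cpd up to 46 uM; dox induction, 4 h, 37C/5% CO2; dual luminescence; green/red ratio; MG132 control.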
MBNL1-CUG inh: inhibitors of human MBNL1 binding to CUG repeat RNA. Q9NR56. 280,000 compounds, 0.036% hits. AID 2675. Potency, µM (doses to about 57.5 µM), for the others: top-dose activity change, negative = inhibition, usual class: inhibitors. TR-FRET MBNL1-His/biotin-(CUG)12 binding, 665/545 ratio; active means well fitted inhibition curve with a large enough effect in the signal ratio, with a control signal flat, not every such curve was filed as active; inconclusive means small, poorly fitted or top-dose-only effect, or effect the other way, or a change in a side signal; inactive means no such curve, though single readings can be large or run the other way; the % refers to the signal ratio; further: potency means the concentration at half of the fitted maximal effect; on the % scale 0 is the no-effect control and ±100 the full control effect
Target sequence (Q9NR56 whole entry, looked up): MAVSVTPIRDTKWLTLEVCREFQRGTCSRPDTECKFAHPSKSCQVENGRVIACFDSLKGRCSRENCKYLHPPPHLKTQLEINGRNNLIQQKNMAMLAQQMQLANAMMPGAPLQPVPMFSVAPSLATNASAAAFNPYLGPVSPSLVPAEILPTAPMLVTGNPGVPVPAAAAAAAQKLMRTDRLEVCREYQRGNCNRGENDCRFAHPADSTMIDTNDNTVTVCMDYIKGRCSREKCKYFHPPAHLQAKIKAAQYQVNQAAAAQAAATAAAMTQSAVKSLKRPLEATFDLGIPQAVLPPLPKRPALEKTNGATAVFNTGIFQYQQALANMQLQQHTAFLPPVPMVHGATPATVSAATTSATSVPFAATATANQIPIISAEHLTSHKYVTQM
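Inhibition of protein-RNA binding appears as loss of TR-FRET between terbium anti-His antibody on MBNL1-His and streptavidin-XL665 on biotin-(CUG)12. Activity is normalized to buffer-only and uninhibited-complex controls.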
TCR act: activates T cell receptor signaling | 330,000 tested, under 10 active | primary human leukocytes, anti-CD3, IL-2 HTRF, 48 h | AID 504894 | Potency, µM (titrated, usually from 9.22 µM), for inactives: at the highest dose activation of IL-2 secretion, most hits filed as activators; further: % of control where 0% means no effect
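TCR engagement came from a-CD3 beads alone, with compounds added to primary human leukocytes for 48 hr. Secreted IL-2 bridged europium cryptate- and d2-labelled anti-IL-2 antibodies, giving FRET emission at 665nm after 320nm excitation.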
uPA surface inh: inhibitors of cell surface uPA generation; AID 540303; Potency, µM (highest dose often 38.3 µM), for the others: top-dose activity change, negative = inhibition, most hits filed as inhibitors; 330,000 compounds, 0.31% hits; cell surface uPA generation assay, qHTS; active means well fitted inhibition curve with a large enough effect; inconclusive means small, poorly fitted or top-dose-only effect; inactive means no such curve, though single readings can be large or run the other way; tested in mouse RAW 264.7 cells; further: potency means the concentration at half of the fitted maximal effect; on the % scale 0 is the no-effect control and ±100 the full control effect; nearly all actives have a fitted effect of over 55% in size
Vif-APOBEC3G blk: inhibitors of Vif-APOBEC3G interaction. Q9HC16. 410,000 compounds, 0.076% hits. AID 602310. Potency, µM (titrated, usually from 46.1 µM), without a hit: at the top dose activity, negative = active, hits mostly inhibitors. HeLa A3G-eYFP + Vif (tagged APOBEC3G with the HIV-1 protein that degrades it), YFP fluorescence, overnight; further: potency means the concentration at half of the fitted maximal effect; on the % scale 0 is the no-effect control and ±100 the full control effect; nearly all actives have a fitted effect of over 60% in size
Target sequence (Q9HC16 whole entry, looked up): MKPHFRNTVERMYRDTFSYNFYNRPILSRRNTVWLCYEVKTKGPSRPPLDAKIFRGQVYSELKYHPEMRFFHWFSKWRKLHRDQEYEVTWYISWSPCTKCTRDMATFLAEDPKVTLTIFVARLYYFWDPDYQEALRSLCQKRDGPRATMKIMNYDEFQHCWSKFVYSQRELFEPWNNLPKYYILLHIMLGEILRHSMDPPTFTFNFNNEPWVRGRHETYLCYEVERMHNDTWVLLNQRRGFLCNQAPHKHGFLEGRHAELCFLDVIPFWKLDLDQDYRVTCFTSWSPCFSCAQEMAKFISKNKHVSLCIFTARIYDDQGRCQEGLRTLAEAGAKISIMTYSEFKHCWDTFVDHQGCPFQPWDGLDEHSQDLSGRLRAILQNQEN
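Read-out is eYFP fluorescence (Ex 488/Em 500-530) from Vif-expressing HeLa A3G-eYFP cells; more signal means A3G escaped Vif-mediated degradation. Cells plated overnight, compound pinned in, incubated overnight at 37 deg C.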
* = called active by the depositor; [ ] = dose if it differs, or a comment. An excerpt weighted towards active compounds, which were near 0.54% of everything screened. Unless noted, the call rests on the fitted dose curve; in most records, active means well fitted curve in the direction sought with a large enough effect; inconclusive means small, poorly fitted or top-dose-only effect, or another doubt; inactive means no such curve, though single readings can be large; an effect the other way counts as inactive or inconclusive.

CCOC(=O)c1ccc(Cl)c(NC(=O)c2ccc(-c3ccccc3)cc2)c1 was read as Vif-APOBEC3F blk -2%, BCR signal inh -13%, MBNL1-CUG inh -16%, uPA surface inh 3% and Vif-APOBEC3G blk -10%.
Cc1nn(Cc2c(Cl)cccc2Cl)c(C)c1NC(=O)c1cc(C(C)C)on1 was read as Vif-APOBEC3F blk inconclusive, BCR signal inh 5%, MBNL1-CUG inh -7%, TCR act 1%, uPA surface inh 3.2µM* and Vif-APOBEC3G blk inconclusive.
Screening COc1cccc2nc3cc(C)c(C)cc3nc12 returned Vif-APOBEC3F blk 1%, BCR signal inh inconclusive, MBNL1-CUG inh inconclusive, TCR act -1%, uPA surface inh 3.2µM* and Vif-APOBEC3G blk 0%.
For COc1cccc(N=C2NC(=O)/C(=C/c3cc([N+](=O)[O-])ccc3O)S2)c1 the results were Vif-APOBEC3F blk 25µM*, BCR signal inh 6%, MBNL1-CUG inh 7%, TCR act 0%, uPA surface inh 1% and Vif-APOBEC3G blk inconclusive.
`Cc1sc2ccccc2[n+]1C` gave Vif-APOBEC3G blk 5%.
`CC1CCN(c2ccc3c(c2)S(=O)(=O)c2cccc(C(=O)NCc4cccc(F)c4)c2C3=O)CC1` gave Vif-APOBEC3F blk inconclusive, BCR signal inh inconclusive, TCR act -1%, uPA surface inh -18% and Vif-APOBEC3G blk 20µM*.
`O=C(Nc1ccccc1)Nn1cnnc1` gave Vif-APOBEC3F blk -15%, BCR signal inh 1%, MBNL1-CUG inh inconclusive, TCR act -2%, uPA surface inh 4% and Vif-APOBEC3G blk 0%.
Screening COc1ccc(C(=O)c2sc3nc(-c4ccccc4)ccc3c2N)cc1 returned Vif-APOBEC3F blk 3.5µM*, BCR signal inh 5%, MBNL1-CUG inh 54%, TCR act 9%[46.1 µM], uPA surface inh 7% and Vif-APOBEC3G blk inconclusive.
`CCCCC(=O)Nc1sc2c(c1-c1nc3ccccc3s1)CCN(C(C)=O)C2` gave BCR signal inh -3% and MBNL1-CUG inh 7%.
O=C(C[N+]1(CCO)CCOCC1)c1ccc2ccccc2c1 was read as Vif-APOBEC3G blk 1%.
Screening Cc1nnc(NC(=O)c2ccc(N3CCCC3=O)cc2)s1 returned Vif-APOBEC3F blk -13%, BCR signal inh 12%, TCR act -8%, uPA surface inh -4% and Vif-APOBEC3G blk 1%.
Clc1ccc(-n2ncc3c(NCC4CCCO4)ncnc32)cc1 (stereo not given) was read as Vif-APOBEC3F blk -3%, BCR signal inh 12%, MBNL1-CUG inh 0%, TCR act -10%[46.1 µM], uPA surface inh 10µM* and Vif-APOBEC3G blk -26%.
`CCC(O)CNC(=O)NC(=C(Cl)Cl)c1ccc(C)c(F)c1` (stereo not given) gave Vif-APOBEC3F blk -10%, BCR signal inh -21%, MBNL1-CUG inh -2%, TCR act 0%[46.1 µM], uPA surface inh 10µM* and Vif-APOBEC3G blk -26%.
O=C(Nc1c(Cl)cc([N+](=O)[O-])cc1Cl)c1cc(Cl)ccc1O was read as Vif-APOBEC3G blk -12%.
`COc1ccc(NC(=O)CSc2ccc3c4c(cccc24)C(=O)c2ccccc2-3)cc1` gave Vif-APOBEC3F blk 11µM*, BCR signal inh -21%, MBNL1-CUG inh 14%, TCR act 0%, uPA surface inh 4% and Vif-APOBEC3G blk inconclusive.
Screening O=C1/C(=C/c2ccc([N+](=O)[O-])cc2)Oc2cc(O)ccc21 returned Vif-APOBEC3F blk 22µM*, BCR signal inh inconclusive, MBNL1-CUG inh inconclusive, TCR act 3%, uPA surface inh -11% and Vif-APOBEC3G blk -2%.
`CC(OC(=O)c1ccccc1OCCOc1ccccc1)C(=O)Nc1ccc(Br)cc1` (stereo not given) gave Vif-APOBEC3G blk -3%.
For Nc1c(Br)cc(C=O)cc1Br the results were Vif-APOBEC3G blk 2%.
C=CCN1C=CC(=CC=C(C#N)C#N)C=C1 was read as Vif-APOBEC3F blk inconclusive, BCR signal inh 0%, MBNL1-CUG inh inconclusive, TCR act 13%, uPA surface inh -1% and Vif-APOBEC3G blk inconclusive.
Screening CCOc1ccccc1N1CC(c2nc3ccccc3n2Cc2c(C)cc(C)cc2C)CC1=O (stereo not given) returned Vif-APOBEC3F blk 13µM* and Vif-APOBEC3G blk -27%.
For CC(CCC(C)[n+]1cccc(Br)c1)[n+]1cccc(Br)c1 (stereo not given) the results were Vif-APOBEC3G blk 1%.
O=C(C[n+]1cccc(I)c1)c1ccc(F)cc1 was read as Vif-APOBEC3G blk 6%.
CC(C)(C)n1ncc2c(=O)n(Cc3cccc(OC(F)(F)F)c3)cnc21 was read as Vif-APOBEC3G blk 2%.
Screening Cn1cc(/C=C2\SC(=S)N(NC(=O)c3ccccc3Cl)C2=O)c2ccccc21 returned Vif-APOBEC3F blk 11µM*, BCR signal inh -13%, MBNL1-CUG inh inconclusive, TCR act 3%[46.1 µM], uPA surface inh 7% and Vif-APOBEC3G blk inconclusive.
CC1(C)CCC(c2ccc(Cl)cc2)=C(CN2CCN(c3ccc(C(=O)NS(=O)(=O)c4ccc(N[C@H](CCN5CCOCC5)CSc5ccccc5)c(S(=O)(=O)C(F)(F)F)c4)cc3)CC2)C1 was read as Vif-APOBEC3G blk -7%.
`COc1cc(N2CCCC2)c(OC)cc1/C=C(/C#N)c1ccc(Br)cc1` gave Vif-APOBEC3F blk 4µM*, BCR signal inh 15%, MBNL1-CUG inh 2%, TCR act 0%, uPA surface inh 6% and Vif-APOBEC3G blk inconclusive.
For CN(C)c1ccc(/C=C/c2ccnc3ccc([N+](=O)[O-])cc23)cc1 the results were Vif-APOBEC3G blk 1%.
Cc1nnnn1/C(=C\c1ccccc1)C(=O)OCC(=O)NC1CCCCC1 was read as Vif-APOBEC3F blk -4%, BCR signal inh inconclusive, TCR act -3%, uPA surface inh 7.9µM* and Vif-APOBEC3G blk inconclusive.
Screening Cc1ccc(C(=O)N2CCc3ccccc32)cc1C returned Vif-APOBEC3F blk 1%, uPA surface inh 0% and Vif-APOBEC3G blk -1%.
O=C(NCc1cccnc1)c1ccc(-c2ccc(Cl)cc2)o1 was read as Vif-APOBEC3F blk inconclusive, BCR signal inh inconclusive, MBNL1-CUG inh 16%, TCR act 6%, uPA surface inh -15% and Vif-APOBEC3G blk -5%.
`N#C/C(=C\c1ccc(O)c(O)c1)C(=O)NCCCc1ccccc1` gave Vif-APOBEC3F blk 3%, BCR signal inh inconclusive, MBNL1-CUG inh 47%, TCR act -9%, uPA surface inh 3.5µM* and Vif-APOBEC3G blk -4%.
For O=Cc1ccc(N2CCCC2)c([N+](=O)[O-])c1 the results were Vif-APOBEC3F blk inconclusive, BCR signal inh 3%, MBNL1-CUG inh inconclusive, TCR act -7%, uPA surface inh -5% and Vif-APOBEC3G blk 0%.
